Experimental data published in publication PMC4336329 (PLoS ONE, 2015).
Among all 310,000 compounds or so, about 14,000 (4.5%) showed an effect of 50% or more. The effect is printed as a negative number. The full list was thinned out, with strong results kept by preference.

Target: human ether-à-go-go-related gene (hERG) potassium channel (human, UniProt Q12809)
Assay: primary screen, population patch clamp on CHO cells stably expressing hERG; higher = less effect of the substance
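Further: peak tail current of the secondary pulse compared with the same well before compound.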

Sequence of human ether-à-go-go-related gene (hERG) potassium channel (Q12809 whole entry, looked up): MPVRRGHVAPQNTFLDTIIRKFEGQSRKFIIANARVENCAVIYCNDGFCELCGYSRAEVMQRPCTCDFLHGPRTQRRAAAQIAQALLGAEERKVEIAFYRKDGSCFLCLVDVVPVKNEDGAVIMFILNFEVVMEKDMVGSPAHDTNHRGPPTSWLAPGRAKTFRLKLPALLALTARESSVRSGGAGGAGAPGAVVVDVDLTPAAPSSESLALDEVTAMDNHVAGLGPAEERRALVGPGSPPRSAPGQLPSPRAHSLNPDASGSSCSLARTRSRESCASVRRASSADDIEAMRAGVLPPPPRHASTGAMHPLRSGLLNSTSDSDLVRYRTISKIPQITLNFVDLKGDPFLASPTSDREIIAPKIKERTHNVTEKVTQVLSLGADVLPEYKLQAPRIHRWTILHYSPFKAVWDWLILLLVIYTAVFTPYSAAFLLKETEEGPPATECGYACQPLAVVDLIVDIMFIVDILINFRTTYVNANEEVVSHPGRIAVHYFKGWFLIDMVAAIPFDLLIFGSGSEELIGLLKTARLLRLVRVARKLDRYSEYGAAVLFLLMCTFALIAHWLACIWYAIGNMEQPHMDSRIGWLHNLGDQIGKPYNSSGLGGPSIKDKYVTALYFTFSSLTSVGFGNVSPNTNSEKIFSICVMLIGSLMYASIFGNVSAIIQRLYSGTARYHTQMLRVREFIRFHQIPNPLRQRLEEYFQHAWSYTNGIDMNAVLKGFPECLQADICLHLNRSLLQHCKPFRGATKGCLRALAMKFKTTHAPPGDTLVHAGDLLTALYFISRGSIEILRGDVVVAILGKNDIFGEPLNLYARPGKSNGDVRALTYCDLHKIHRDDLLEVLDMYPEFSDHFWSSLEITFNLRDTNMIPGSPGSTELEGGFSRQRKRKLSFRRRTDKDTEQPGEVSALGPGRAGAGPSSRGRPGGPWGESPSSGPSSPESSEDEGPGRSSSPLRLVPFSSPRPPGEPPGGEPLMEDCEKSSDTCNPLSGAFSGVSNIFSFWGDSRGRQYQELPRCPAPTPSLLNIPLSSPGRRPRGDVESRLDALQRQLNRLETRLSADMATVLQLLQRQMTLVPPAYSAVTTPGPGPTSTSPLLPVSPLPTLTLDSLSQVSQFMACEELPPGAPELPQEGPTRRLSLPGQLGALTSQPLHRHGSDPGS

| SMILES | hERG current change (%, negative = inhibition) at 10uM [%] |
| --- | --- |
| CCOc1ccc(/C=N/Nc2ccccc2)cc1 | 17.6 |
| COc1ccc(C(=O)CCC(=O)N2CCN(c3ccccc3)CC2)cc1 | -9.62 |
| O=C(CCn1nnc2ccccc21)Nc1nnc(-c2ccccc2F)s1 | 3.13 |
| C=CCNC(=O)CN(CCc1ccccc1)S(=O)(=O)c1ccccc1 | -17.6 |
| Cc1noc(C)c1S(=O)(=O)N1CCN(c2ccc([N+](=O)[O-])cc2)CC1 | -69 |
| COc1ccc(NC(=S)NCCSc2ccc(C)cc2)c(OC)c1 | 5.2 |
| CN(C)CCN(C(=O)c1ccc(S(=O)(=O)N(C)c2ccccc2)cc1)c1nc2cc3c(cc2s1)OCO3.Cl | -2.57 |
| OCC1(CCc2ccccc2)CCN(Cc2cc(Cl)ccc2O)CC1 | -49.5 |
| COc1ccccc1COCC(O)CN1CCCCC1CO.O=C(O)C(=O)O (stereo not shown) | 18.6 |
| COc1ccc(N2CCN(C(=O)CC34CC5CC(CC(C5)C3)C4)CC2)c([N+](=O)[O-])c1 | 0.229 |
| CCc1cccc(N(C(=O)c2csnn2)C(C(=O)NC(C)(C)C)c2ccccn2)c1 (stereo not shown) | 1.65 |
| Cn1c(-c2ccc(F)cc2)cnc1NCc1cccc([N+](=O)[O-])c1 | -70.9 |
| Cc1ccc(/C=C/C(=O)N2CC(=O)Nc3ccccc32)o1 | -24.2 |
| CCC1CCCCN1CC(=O)Nc1ccc2c(c1)OCCO2 (stereo not shown) | 10.6 |
| COc1cc(CN2CCN(Cc3ccc(SC)cc3)CC2)cc(OC)c1O.O=C(O)C(=O)O | -67.9 |
| C=CCOC(=O)c1ccc(-n2cncn2)nc1 | -4.47 |
| Cc1ccc(NC(=O)C2(NC(=O)c3cccc(N4C(=O)CSC4c4ccccc4)c3)CCCCC2)cc1 (stereo not shown) | 2.72 |
| [O-]c1ccccc1-[n+]1c(-c2ccccc2)cc(-c2ccccc2)cc1-c1ccccc1 | -71.1 |
| Cc1ccc(NS(=O)(=O)c2ccc(-c3ccc(=O)[nH]n3)o2)cc1N(C)C | 1.5 |
| Cc1ccc(Cl)c(OCC(=O)Nc2cc(S(=O)(=O)N3CCOCC3)ccc2N2CCCC2)c1 | -15.4 |
| CCOC(=O)c1c(NC(=O)C2CCCO2)sc(C(=O)OC(C)(C)C)c1C (stereo not shown) | 9.29 |
| Cc1nc([N+](=O)[O-])c(NCCO)n1Cc1ccccc1 | 8.23 |
| Cc1cc(C)c(OCC(=O)NCC2COc3ccccc3O2)c(C)c1 (stereo not shown) | -13.9 |

| SMILES | hERG current change (%, negative = inhibition) at 10uM [%] |
| --- | --- |
| CN(C)CC(CCCCC(CN(C)C)C(=O)c1ccccc1)C(=O)c1ccccc1 (stereo not shown) | 9.78 |
| CCN1C(=NCc2ccc(OC)cc2)N[C@@H](CCc2ccccc2)[C@H](C(=O)NCc2ccc(OC)cc2)[C@H]1C | -65.4 |
| CCSC1=NCCN1C(=O)c1c(-c2ccccc2Cl)noc1C | -20.6 |
| Cc1nc2scc(C)n2c(=O)c1S(=O)(=O)NCC1CCN(Cc2ccc(F)cc2)CC1 | -49.7 |
| Cc1[nH]c2ccccc2c1C(=O)CN1CCCC1 | 5.09 |
| CCN1C(=O)c2ccccc2Sc2ccc(C(=O)NCCCN(CC(C)C)CC(C)C)cc21 | -64.3 |
| O=C(NC(=S)N1CCN(c2ccc([N+](=O)[O-])cc2)CC1)c1ccco1 | -61.2 |
| CCOC(=O)c1c(NC(C)=O)sc2c1CCN(Cc1ccccc1)C2.Cl | -20.5 |
| CCOC(=O)C1(CCOc2ccccc2)CCN(Cc2cccc(F)c2)CC1 | -65.4 |
| COc1ccc(CC(=O)Nc2cc(S(=O)(=O)N3CCCCC3)ccc2N2CCN(C)CC2)cc1 | -54 |
| COC(=O)C1=C(c2ccc(Cl)c(C(F)(F)F)c2)C[C@@H]2CC[C@H]1N2C(=O)NCC1CC1 | -16.3 |
| COc1ccc(C2(O)CCN(Cc3nnnn3Cc3ccc(C)cc3)CC2)cc1 | -21.4 |
| O=C(CCCC(=O)N/N=C\c1ccccn1)N/N=C\c1ccccn1 | 2.44 |
| Clc1ccc2c(c1)C(N1CCNCC1)Cc1ccccc1S2.O=C(O)/C=C\C(=O)O (stereo not shown) | -54.3 |
| Cc1cc(OCC(O)CN2CCc3ccccc3C2)ccc1Cl.Cl (stereo not shown) | -53.4 |
| C=CCNC(=O)/C(=C/c1cccc([N+](=O)[O-])c1)NC(=O)c1ccco1 | -27.5 |
| O=C(Nc1ccc(N2CCOCC2)cc1)c1cccc(S(=O)(=O)N2CCCC2)c1 | 1.96 |
| Cc1ccc(C(=O)COC(=O)CNC(=O)Cc2ccccc2)cc1 | -2.44 |
| COc1ccc(Nc2nc(-c3cccs3)cs2)c(OC)c1 | 4.09 |
| Nc1ccc(C#Cc2c(-c3ccsc3)oc3ccc(N4CCOCC4)cc23)cc1 | 5.98 |
| CCN1CCN(C(c2cccc(OC)c2)c2sc3nc(C)nn3c2O)CC1 (stereo not shown) | 19.7 |
| O=C(Nc1ccccc1)N(CCCN1CCOCC1)Cc1cccs1 | -40.1 |
| c1ccc(CN2CCN(c3nc4ccccc4s3)CC2)cc1 | 11.8 |
